The target in experiment [1] is Ubiquitin carboxyl-terminal hydrolase 1 (Homo sapiens) (UniProt O94782). Nature of the experiment: Inhibitors of USP1/UAF1: Pilot qHTS (AID 504865). Also: nearly all actives have a fitted effect of over 35% in size. Also: potency is read from the fitted curve at half-maximal effect. To be noted: purified USP1/UAF1, Ub-rhodamine cleavage fluorescence; series mostly up to 114 µM. The gist of the method:
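1nM USP1/UAF1 + cpd, 15 min RT; start w/ Ub-Rho 150nM final; kinetic FL 480/540 nm, 6 reads q60 s. Buffer 50mM HEPES pH 7.8, 0.5mM EDTA, 1mM TCEP, 0.01% Tween-20, 0.1 mg/ml BSA.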
A general note: qHTS replaces the single test concentration by a dilution series.

In experiment [2] the target is Voltage-gated inwardly rectifying potassium channel KCNH2 (Homo sapiens) (UniProt Q12809). Nature of the experiment: qHTS Assay for Small Molecule Inhibitors of the Human hERG Channel Activity (AID 588834).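 Also: top concentration of the series differs between compounds; lower thallium flux fluorescence means stronger hERG block; nearly all actives have a fitted effect of over 50% in size.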 To be noted: U2OS BacMam hERG, FluxOR thallium flux fluorescence; series mostly up to 46.1 µM. The gist of the method:
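Concentration-response qHTS measuring drop in thallium-sensitive dye signal. U2OS cells carrying BacMam hERG; compound exposure ~10 min, then stimulation buffer and 2 min read at 1 sec intervals.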

In experiment [3] the target is DNA dC->dU-editing enzyme APOBEC-3G (Homo sapiens) (UniProt Q9HC16). Nature of the experiment: qHTS for inhibitors of Vif-A3G interactions: Validation (AID 588379). To be noted: Vif-A3G protein interaction assay; series mostly up to 46.1 µM. The gist of the method: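 HeLa cells stably expressing Vif and A3G-eYFP, 700 cells/well, incubated overnight at 37 deg C, then exposed to compound overnight at 37 deg C. Inhibition of Vif-mediated degradation read as increased yellow fluorescence (Ex 488/Em 500-530) by laser-scanning cytometry.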
Sequence of DNA dC->dU-editing enzyme APOBEC-3G (Homo sapiens) (Q9HC16 whole entry, looked up): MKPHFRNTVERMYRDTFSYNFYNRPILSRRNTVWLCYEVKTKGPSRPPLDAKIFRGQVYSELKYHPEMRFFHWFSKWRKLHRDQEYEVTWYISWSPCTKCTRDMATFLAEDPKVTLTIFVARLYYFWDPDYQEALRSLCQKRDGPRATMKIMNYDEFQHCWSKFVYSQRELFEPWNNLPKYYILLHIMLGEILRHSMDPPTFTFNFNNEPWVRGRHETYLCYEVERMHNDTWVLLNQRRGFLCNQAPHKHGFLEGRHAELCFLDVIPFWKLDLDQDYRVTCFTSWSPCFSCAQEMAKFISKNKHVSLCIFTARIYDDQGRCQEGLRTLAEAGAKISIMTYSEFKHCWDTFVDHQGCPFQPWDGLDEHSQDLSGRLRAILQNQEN

Experiment [4] concerns the target Glucocorticoid receptor (Homo sapiens) (UniProt P04150). Nature of the experiment: qHTS assay for small molecule antagonists of glucocorticoid receptor signaling (AID 588533; active = well fitted inhibition curve with a large enough effect in the signal ratio, with a control signal flat, not every such curve was filed as active; the % refers to the signal ratio;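 also: cells stimulated with 2 nM dexamethasone as agonist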). To be noted: HeLa MMTV-bla, GRE beta-lactamase ratio, antagonist mode, 18 h; series mostly up to 76.8 µM. The gist of the method:
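Antagonist-mode qHTS: compound titrations added to GRE-bla HeLa cells, then dexamethasone 2 nM final; 18 h, 37 C. CCF4 FRET fluorescence normalized to dexamethasone and DMSO; IC50 from Hill fit.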

The target in experiment [5] is Vitamin D3 receptor (Homo sapiens) (UniProt P11473). Nature of the experiment: qHTS assay for small molecule antagonists of vitamin D receptor signaling (AID 588541; calls by dose curve;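 also: receptor activated by calcitriol during compound treatment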). To be noted: HEK293T VDR-UAS-bla, beta-lactamase ratio, antagonist mode; series mostly up to 76.7 µM. The gist of the method:
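Antagonist-mode beta-lactamase reporter assay: HEK293T VDR-UAS-bla cells were exposed to titrated compound alongside 1-alpha,25-dihydroxyvitamin D3 at 3 nM final for 16 h. Values were normalized to the 50 nM agonist control and DMSO basal, with IC50 and efficacy from Hill equation fits.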

For experiment [6] the target is unchanged. Nature of the experiment: qHTS assay for small molecule agonists of vitamin D receptor signaling (AID 588543; calls by dose curve). To be noted: HEK293T VDR-UAS-bla, beta-lactamase ratio, 16 h; series mostly up to 76.8 µM. The gist of the method:
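β-lactamase reporter, VDR-UAS-bla HEK293T, agonist mode. Cells plated 5 h at 37 °C, compound titration 16 h at 37 °C, CCF4 dye 2 h RT, ratio 460/530 nm. Hill fit → EC50, efficacy vs 50 nM 1α,25-(OH)2D3.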

A short description of experiment [7]: qHTS assay for small molecule agonists of retinoid X receptor alpha signaling (AID 588544; calls by dose curve). To be noted: HEK293T RXRa-UAS-bla, beta-lactamase reporter, 18 h; 530 nm emission.
Experiment [8] concerns the target Retinoic acid receptor RXR-alpha (Homo sapiens) (UniProt P19793). Described as above. To be noted: HEK293T RXRa-UAS-bla, beta-lactamase reporter, 18 h; series mostly up to 76.7 µM.
Experiment [9] concerns the target Thyroid hormone receptor beta (Homo sapiens) (UniProt P10828). Nature of the experiment: qHTS assay for small molecule agonists of thyroid hormone receptor beta signaling (AID 588545; calls by dose curve). To be noted: TR-UAS-bla GripTite HEK 293, beta-lactamase ratio, agonist mode, 18 h, percent of T3 response, DMSO as zero; series mostly up to 76.7 µM. The gist of the method:
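In this cell-based screen, titrated compounds act on HEK 293 cells held in medium with 2% charcoal/dextran FBS, NEAA and pyruvate for 18 hrs at 37 C. Responses are expressed relative to T3 (10 nM) as 100% and basal DMSO as 0%.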

A short description of experiment [10]: qHTS assay for small molecule antagonists of retinoid X receptor alpha signaling (AID 588546; active = well fitted inhibition curve with a large enough effect in the signal ratio, with a control signal flat, not every such curve was filed as active; the % refers to the signal ratio;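 also: cells stimulated with 9-cis-retinoic acid as agonist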). To be noted: HEK293T RXRa-UAS-bla, beta-lactamase ratio, antagonist mode; measured here: W530 green channel, cytotoxicity proxy. A digest of the protocol:
(§1)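 Beta-lactamase reporter inhibition, read as CCF4 fluorescence ratio (ex 405, em 460/530 nm) after 2 h at RT. HEK293T UAS-bla cells, 2500/well, were stimulated with 9-cis-RA at 500 or 100 nM final alongside test compound for 18 h at 37 C.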

For experiment [11], the target named is Retinoic acid receptor RXR-alpha (Homo sapiens) (UniProt P19793). The description is as above. To be noted: HEK293T RXRa-UAS-bla, beta-lactamase ratio, antagonist mode. A digest of the protocol: as §1
Sequence of Retinoic acid receptor RXR-alpha (Homo sapiens) (P19793 whole entry, looked up): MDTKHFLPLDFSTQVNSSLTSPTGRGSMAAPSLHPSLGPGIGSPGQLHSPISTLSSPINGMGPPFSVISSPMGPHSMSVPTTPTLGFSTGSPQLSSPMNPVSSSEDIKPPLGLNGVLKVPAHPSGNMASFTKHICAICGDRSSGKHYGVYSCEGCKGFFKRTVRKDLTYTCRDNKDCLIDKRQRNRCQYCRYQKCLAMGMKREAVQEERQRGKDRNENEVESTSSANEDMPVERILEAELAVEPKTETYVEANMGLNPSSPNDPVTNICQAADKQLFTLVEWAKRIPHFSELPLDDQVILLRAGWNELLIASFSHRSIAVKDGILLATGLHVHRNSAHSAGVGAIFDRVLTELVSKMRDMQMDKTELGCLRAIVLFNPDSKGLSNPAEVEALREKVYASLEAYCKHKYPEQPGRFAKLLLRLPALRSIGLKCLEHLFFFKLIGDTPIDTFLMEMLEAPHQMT
Experiment [12] deals with Thyroid hormone receptor beta (Homo sapiens) (UniProt P10828). Nature of the experiment: qHTS assay for small molecule antagonists of thyroid hormone receptor beta signaling (AID 588547; active = well fitted inhibition curve with a large enough effect in the signal ratio, with a control signal flat, not every such curve was filed as active; the % refers to the signal ratio;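 also: cells stimulated with 0.4 nM T3 agonist during compound exposure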). To be noted: TR-UAS-bla HEK293, beta-lactamase ratio, antagonist mode, 18 h. The gist of the method:
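Inhibition of T3-driven (0.4nM final) beta-lactamase reporter activity was measured over 0.59 nM to 92 uM compound after 18 h at 37 C. The cells were GripTite HEK293 TR-UAS-bla in charcoal/dextran-stripped serum, with CCF4 ratio read-out and IC50 from Hill fits.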

“And” between values parts separate entries of the source, which are not always exact repeats. Equal values may be shown once. Records with an inconclusive call do not appear. A call without a number means that no potency is given here. The source made the active and inactive calls. Unless noted, calls follow the shape of the dose curve; as a rule, active = well fitted inhibition curve with a large enough effect; inconclusive = small, poorly fitted or top-dose-only effect; inactive = flat fitted curve, though single readings scatter.

Sequence of Vitamin D3 receptor (Homo sapiens) (P11473 whole entry, looked up): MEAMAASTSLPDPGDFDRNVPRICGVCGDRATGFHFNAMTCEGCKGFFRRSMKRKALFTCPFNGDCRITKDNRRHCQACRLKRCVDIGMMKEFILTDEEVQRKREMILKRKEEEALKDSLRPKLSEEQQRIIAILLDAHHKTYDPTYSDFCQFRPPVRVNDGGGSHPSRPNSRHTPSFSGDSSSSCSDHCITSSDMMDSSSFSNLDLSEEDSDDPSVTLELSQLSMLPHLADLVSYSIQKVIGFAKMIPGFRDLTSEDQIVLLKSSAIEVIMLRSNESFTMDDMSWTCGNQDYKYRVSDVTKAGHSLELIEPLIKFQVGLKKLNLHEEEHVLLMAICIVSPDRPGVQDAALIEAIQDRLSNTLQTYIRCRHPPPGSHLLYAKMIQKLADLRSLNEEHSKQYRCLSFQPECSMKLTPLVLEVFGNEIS
Sequence of Voltage-gated inwardly rectifying potassium channel KCNH2 (Homo sapiens) (Q12809 whole entry, looked up): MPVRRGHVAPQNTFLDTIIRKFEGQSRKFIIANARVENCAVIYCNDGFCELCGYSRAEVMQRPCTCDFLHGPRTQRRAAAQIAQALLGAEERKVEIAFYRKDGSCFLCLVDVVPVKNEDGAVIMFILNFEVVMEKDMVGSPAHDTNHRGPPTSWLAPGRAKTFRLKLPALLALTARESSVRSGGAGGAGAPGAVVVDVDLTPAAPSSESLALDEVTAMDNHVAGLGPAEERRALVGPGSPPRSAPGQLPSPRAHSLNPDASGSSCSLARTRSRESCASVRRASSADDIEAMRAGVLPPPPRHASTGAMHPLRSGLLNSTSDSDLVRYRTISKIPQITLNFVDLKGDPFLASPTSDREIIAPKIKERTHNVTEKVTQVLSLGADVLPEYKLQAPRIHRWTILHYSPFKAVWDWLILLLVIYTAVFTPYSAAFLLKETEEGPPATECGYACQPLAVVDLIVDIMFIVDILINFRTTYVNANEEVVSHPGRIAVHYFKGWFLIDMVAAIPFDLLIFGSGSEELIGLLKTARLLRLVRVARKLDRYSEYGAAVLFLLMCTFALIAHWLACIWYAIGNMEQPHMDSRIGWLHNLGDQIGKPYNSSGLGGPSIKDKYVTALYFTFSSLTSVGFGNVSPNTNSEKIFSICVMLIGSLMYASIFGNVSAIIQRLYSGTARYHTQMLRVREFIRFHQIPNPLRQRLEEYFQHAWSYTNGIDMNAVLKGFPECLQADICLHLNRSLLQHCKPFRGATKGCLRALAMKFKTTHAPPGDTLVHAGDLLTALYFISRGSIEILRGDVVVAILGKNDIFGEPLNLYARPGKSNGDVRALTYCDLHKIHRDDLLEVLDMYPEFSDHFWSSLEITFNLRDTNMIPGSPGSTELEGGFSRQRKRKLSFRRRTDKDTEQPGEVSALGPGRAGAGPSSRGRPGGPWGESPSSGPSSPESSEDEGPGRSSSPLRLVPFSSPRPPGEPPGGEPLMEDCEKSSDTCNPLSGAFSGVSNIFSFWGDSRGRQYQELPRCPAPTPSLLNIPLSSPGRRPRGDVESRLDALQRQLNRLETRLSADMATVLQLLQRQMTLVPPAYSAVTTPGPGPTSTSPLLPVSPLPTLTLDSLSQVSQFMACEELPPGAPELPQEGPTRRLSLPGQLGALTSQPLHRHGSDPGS
Sequence of Thyroid hormone receptor beta (Homo sapiens) (P10828 whole entry, looked up): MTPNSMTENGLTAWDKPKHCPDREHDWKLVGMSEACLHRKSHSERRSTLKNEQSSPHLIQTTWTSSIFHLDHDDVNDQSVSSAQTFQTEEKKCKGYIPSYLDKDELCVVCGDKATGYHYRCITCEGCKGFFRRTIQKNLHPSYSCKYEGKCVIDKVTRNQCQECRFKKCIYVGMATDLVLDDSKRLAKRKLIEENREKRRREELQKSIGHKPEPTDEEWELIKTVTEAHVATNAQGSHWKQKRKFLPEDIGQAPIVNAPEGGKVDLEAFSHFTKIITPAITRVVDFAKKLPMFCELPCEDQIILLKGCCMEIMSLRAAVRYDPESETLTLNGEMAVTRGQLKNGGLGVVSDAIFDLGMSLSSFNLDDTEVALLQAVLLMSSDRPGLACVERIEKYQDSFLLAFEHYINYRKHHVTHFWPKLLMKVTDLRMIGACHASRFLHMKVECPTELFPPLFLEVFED
Sequence of Ubiquitin carboxyl-terminal hydrolase 1 (Homo sapiens) (O94782 whole entry, looked up): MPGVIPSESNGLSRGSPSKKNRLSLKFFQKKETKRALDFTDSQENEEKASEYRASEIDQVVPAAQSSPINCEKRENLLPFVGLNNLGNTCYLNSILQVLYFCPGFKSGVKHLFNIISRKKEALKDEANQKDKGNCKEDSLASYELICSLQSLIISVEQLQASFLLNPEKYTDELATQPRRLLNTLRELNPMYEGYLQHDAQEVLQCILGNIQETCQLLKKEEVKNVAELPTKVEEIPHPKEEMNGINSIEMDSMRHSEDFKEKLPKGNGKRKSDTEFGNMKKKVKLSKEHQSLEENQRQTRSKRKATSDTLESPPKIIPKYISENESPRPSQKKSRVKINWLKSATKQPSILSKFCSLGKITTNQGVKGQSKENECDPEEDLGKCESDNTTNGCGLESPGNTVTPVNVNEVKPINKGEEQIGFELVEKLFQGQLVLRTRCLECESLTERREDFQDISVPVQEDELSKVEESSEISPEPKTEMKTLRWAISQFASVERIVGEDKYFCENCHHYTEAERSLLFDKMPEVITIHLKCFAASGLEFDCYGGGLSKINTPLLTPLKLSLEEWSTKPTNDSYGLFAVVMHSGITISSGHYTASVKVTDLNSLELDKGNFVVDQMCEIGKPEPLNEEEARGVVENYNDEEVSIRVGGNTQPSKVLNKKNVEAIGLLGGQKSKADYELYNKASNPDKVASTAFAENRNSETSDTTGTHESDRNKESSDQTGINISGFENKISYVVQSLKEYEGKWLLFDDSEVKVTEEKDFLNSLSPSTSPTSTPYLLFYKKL
Sequence of Glucocorticoid receptor (Homo sapiens) (P04150 whole entry, looked up): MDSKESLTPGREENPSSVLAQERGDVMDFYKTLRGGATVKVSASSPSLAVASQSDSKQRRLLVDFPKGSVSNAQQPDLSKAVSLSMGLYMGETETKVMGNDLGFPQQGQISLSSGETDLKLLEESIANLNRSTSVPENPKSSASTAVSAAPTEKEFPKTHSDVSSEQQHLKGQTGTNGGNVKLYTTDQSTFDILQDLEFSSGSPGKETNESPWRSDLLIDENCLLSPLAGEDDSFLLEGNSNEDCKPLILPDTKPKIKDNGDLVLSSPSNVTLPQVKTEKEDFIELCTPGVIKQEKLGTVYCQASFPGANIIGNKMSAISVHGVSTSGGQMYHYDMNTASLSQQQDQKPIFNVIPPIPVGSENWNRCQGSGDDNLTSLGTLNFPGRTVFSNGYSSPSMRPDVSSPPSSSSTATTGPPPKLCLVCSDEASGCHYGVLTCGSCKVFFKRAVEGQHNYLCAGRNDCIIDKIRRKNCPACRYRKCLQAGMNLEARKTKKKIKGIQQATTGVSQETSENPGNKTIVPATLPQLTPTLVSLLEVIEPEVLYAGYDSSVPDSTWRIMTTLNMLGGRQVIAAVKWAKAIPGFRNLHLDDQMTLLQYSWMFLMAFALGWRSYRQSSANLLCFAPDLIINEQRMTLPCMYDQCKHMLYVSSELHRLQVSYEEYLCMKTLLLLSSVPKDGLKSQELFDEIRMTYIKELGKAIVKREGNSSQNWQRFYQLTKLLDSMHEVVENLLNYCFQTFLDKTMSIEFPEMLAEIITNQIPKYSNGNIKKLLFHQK

Regarding `CN[C@H]1[C@@H](O[C@@H]2[C@H](O[C@@H]3[C@@H](O)[C@@H](O)[C@@H](N=C(N)N)[C@@H](O)[C@@H]3N=C(N)N)O[C@H](C)[C@@]2(O)C=O)O[C@@H](CO)[C@@H](O)[C@H]1O`, the Potency result in experiment [1] is “inactive”.
In the case of `NCC1CCC(C(=O)O)CC1` (configuration not stated), the Potency entry in experiment [1] and in [2] was “inactive” each time.
With `CN1CCN2c3ncccc3Cc3ccccc3C2C1` (configuration not stated), the Potency entry in experiment [1] and in [2] was “inactive” each time. Further, the compound was called inactive in experiment [3].
With `CC[C@H](C)C(=O)O[C@H]1C[C@H](O)C=C2C=C[C@H](C)[C@H](CC[C@@H](O)C[C@@H](O)CC(=O)O)[C@H]21`, the Potency entry in experiment [2] is “inactive”.
Turning to `CC(NCCc1ccc(O)cc1)C(O)c1ccc(O)cc1` (configuration not stated), the Potency result in [1] was “inactive”.
Regarding `Nc1ccn([C@@H]2O[C@H](CO)[C@@H](O)[C@H]2O)c(=O)n1`, the Potency entry in experiment [1] is “inactive”. For the same compound, the compound was classed as inactive in experiment [3].
On to `CCCCC(C=O)NC(=O)C(CC(C)C)NC(=O)OCc1ccccc1` (configuration not stated), for which the Potency result in [1] was “inactive”. In addition, the call in experiment [3] was inactive.
For `COc1ccnc(CS(=O)c2nc3ccc(OC(F)F)cc3[nH]2)c1OC` (configuration not stated), in [1], the Potency entry is “inactive”.
Turning to `COc1ccc(CCN(C)CCCOc2ccc(S(=O)(=O)c3[nH]c4ccccc4c3C(C)C)cc2)cc1OC`, the outcome in experiment [3] was inactive.
`COc1cc2c(cc1OC)CC(=O)N(CCCN(C)C[C@H]1Cc3cc(OC)c(OC)cc31)CC2`: the Potency entry in experiment [1] is “inactive”.
For `C[C@@H]1C[C@H]2[C@@H]3CCC4=CC(=O)C=C[C@]4(C)[C@@]3(F)[C@@H](O)C[C@]2(C)[C@@]1(O)C(=O)CO`, the result in experiment [4], in [5], in experiment [6], in experiment [8] and in [9] was inactive. Further, the max response in [7] is 10.8% and 0.324%; in experiment [10], 18.8% and -5.96%; in experiment [11], -0.0279% (inactive) and -1.12% (inactive). The activity change % (negative = inhibition) in [12] is 1.08% (inactive) and 5.56% (inactive). Also, in [2], the Potency entry was “inactive”.
Turning to `CCCCC[C@H](O)C=C[C@H]1[C@H](O)CC(=O)[C@H]1CCCCCCC(=O)O`, the Potency entry in experiment [1] was “inactive”. In [3], the result was inactive.
In the case of `Cc1cc2nc3c(=O)[nH]c(=O)nc-3n(CC(O)C(O)C(O)CO)c2cc1C` (configuration not stated), the Potency in experiment [1] is 31.6 µM (active).
Regarding `Cc1ccc(NC(=O)c2cccc(N(C)C)c2)cc1NC(=O)c1ccc(O)cc1`, the Potency entry in experiment [1] was “inactive”. The call in [3] was inactive.
For `COc1ccc(-c2nc3ccc(C4=NNC(=O)CC4C)cc3[nH]2)cc1` (configuration not stated), in experiment [2], the Potency entry is “inactive”.
In the case of `CC(C)CN(C[C@@H](O)[C@H](Cc1ccccc1)NC(=O)O[C@H]1CO[C@H]2OCC[C@H]21)S(=O)(=O)c1ccc(N)cc1`, the Potency result in experiment [1] was “inactive”.
With `OC(c1cc(C(F)(F)F)nc2c(C(F)(F)F)cccc12)C1CCCCN1` (configuration not stated), the Potency entry in experiment [1] is “inactive”.
As for `COc1c(C)c2c(c(O)c1CC=C(C)CCC(=O)OCCN1CCOCC1)C(=O)OC2`, the Potency entry in [1] and in experiment [2] was “inactive” in each case.
Take `O=C(O)c1nc(=O)[nH]c(=O)[nH]1`: the Potency entry in experiment [1] and in experiment [2] was “inactive” each time.
